A selection: hits, their analogues and other compounds. The true share with any hit is near 11%.
Sfp PPTase inh: qHTS Assay for Inhibitors of Bacillus subtilis Sfp phosphopantetheinyl transferase (PPTase). 4'-phosphopantetheinyl transferase ffp (Bacillus subtilis), Q9F4F7. AID 1490, 2009. Biochemical Sfp PPTase activity, qHTS. 310,000 tested, 3.5% active. Potency, µM, for the others: largest response in the series, negative = inhibition, usual class: inhibitors;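 note: the enzyme is Sfp with the accession as filed and its product quenches rhodamine fluorescence; potency is the fitted concentration of half-maximal effect; 0% = enzyme reaction without inhibitor and -100% = no enzyme wells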
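Buffer: 50 mM Hepes-Na pH 7.6, 10 mM MgCl2, 0.01% Nonidet P-40, 0.01% BSA. Enzyme 15 nM, pre-exposed to compound 15 min; substrates then added and fluorescence change tracked over 30 min.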
Tau ThT inhib: qHTS for Inhibitors of Tau Fibril Formation, Thioflavin T Binding; Microtubule-associated protein tau (Homo sapiens), P10636; recombinant tau K18 P301L, heparin-induced fibrillization, ThT fluorescence; Potency, µM (titrated, usually from 57.4 µM), for the others: at the highest dose activity, negative = inhibition, usual class: inhibitors; 270,000 tested, 2.1% active; AID 1460, 2008; note: potency is the fitted concentration of half-maximal effect; nearly all actives have a fitted effect of over 55% in size
Target sequence (P10636 561-689 P618L limits assumed): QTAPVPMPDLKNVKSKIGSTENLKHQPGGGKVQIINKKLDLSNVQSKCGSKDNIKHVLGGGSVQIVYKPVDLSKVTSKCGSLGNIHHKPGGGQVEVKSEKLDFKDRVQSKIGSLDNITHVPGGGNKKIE
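Fibril formation assay: tau K18 P301L at 15 uM with trace Alexa 594 label, heparin inducer 20 uM, pH 7 sodium acetate buffer, 37 C for 6 hr; endpoint ThT signal.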
Tau fibril FP: qHTS for Inhibitors of Tau Fibril Formation, Fluorescence Polarization | Microtubule-associated protein tau (Homo sapiens), P10636 | K18 P301L tau heparin fibrillization, Alexa594 FP, 6 h | Potency, µM (highest dose often 57.7 µM), without a hit: top-dose activity, negative = inhibition, actives largely listed as inhibitors | 280,000 tested, 0.39% active; note: potency is the fitted concentration of half-maximal effect; nearly all actives have a fitted effect of over 55% in size
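Quantitative HTS format: compounds meet 15 uM recombinant K18 P301L tau and Alexa 594-tau tracer in 100 mM sodium acetate pH 7; 20 uM heparin triggers fibrillization at 37 C over 6 hr; FP gives the signal.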
Tau fluor cs: Counterscreen qHTS for Inhibitors of Tau Fibril Formation, Fluorescence Polarization; 280,000 tested, 0.93% active; tau K18 P301L Alexa594 fluorescence, heparin fibrillization; Potency, µM (highest dose often 57.7 µM), inactives show top-dose activity change, negative = decrease; note: potency is the fitted concentration of half-maximal effect; nearly all actives have a fitted effect of over 55% in size
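Human tau K18 P301L (15 uM unlabeled, 0.24 uM Alexa 594-labeled) in 100 mM sodium acetate pH 7 with 20 uM heparin, 6 hr at 37 C. ThT 30 uM added, 1 hr ambient; Alexa 594 FP and total fluorescence read at 555/632 nm.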
FBPA coupling cs: qHTS Assay for Inhibitors of Fructose-1,6-bisphosphate Aldolase from Giardia Lamblia: Coupling assay counterscreen | coupling enzyme system counterscreen, AmpLite Red fluorescence | activity change, negative = inhibition, % at 58.2 µM, hits read low | 290,000 tested, 0.67% active; in the data active = activity change below about -30%
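Coupling enzymes only (glyceraldehyde-3-phosphate) + compound, at 57.5 uM final, 10 min RT; add substrate/coupling/AmpLite Red mix, 20 min RT; fluorescence ex 525/em 598 nm. Actives flag coupling-system interference.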
G9a inh: qHTS Assay for Inhibitors of Histone Lysine Methyltransferase G9a | Histone-lysine N-methyltransferase EHMT2 (Homo sapiens), Q96KQ7 | G9a H3K9 monomethylation, AlphaScreen, 2 h | Potency, µM (top dose mostly 102 µM), for the others: at the highest dose activity, negative = inhibition, most hits filed as inhibitors | 350,000 tested, 8.8% active; note: potency is the fitted concentration of half-maximal effect; nearly all actives have a fitted effect of over 75% in size
Target sequence (Q96KQ7 913-1193 limits assumed): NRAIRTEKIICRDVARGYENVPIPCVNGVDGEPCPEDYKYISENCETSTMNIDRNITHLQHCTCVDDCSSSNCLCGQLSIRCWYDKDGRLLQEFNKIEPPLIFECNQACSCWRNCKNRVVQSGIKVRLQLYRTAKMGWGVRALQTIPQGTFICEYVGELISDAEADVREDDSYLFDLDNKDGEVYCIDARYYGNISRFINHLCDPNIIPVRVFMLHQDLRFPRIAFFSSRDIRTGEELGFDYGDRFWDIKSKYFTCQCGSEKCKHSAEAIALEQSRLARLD
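AlphaScreen detection with an anti-monomethyl H3K9 antibody quantified product after a 2 h room-temperature reaction containing 500 nM biotinylated H3K9 peptide, 20 µM SAM and 20 nM enzyme, which had been preincubated 15 min with compound.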
The depositor's hits bear a star; u = inconclusive; x = no result shown; [ ] = dose if it differs, or a comment. Unless noted, calls come from the whole dose curve; as a rule, active = well fitted curve in the direction sought with a large enough effect; inconclusive = small, poorly fitted or top-dose-only effect, or another doubt; inactive = no such curve, though single readings can be large; an effect the other way counts as inactive or inconclusive. Unless noted, % is set by controls: 0 for no effect and ±100 for the full control effect.

SMILES	Sfp PPTase inh	Tau ThT inhib	Tau fibril FP	Tau fluor cs	FBPA coupling cs	G9a inh
O=c1ccc(S(=O)(=O)N2CCCC2)cn1Cc1ccc(F)cc1	x	x	x	x	x	3.5µM*
Cc1cc(NC(=O)COC(=O)CCNS(=O)(=O)c2c(Cl)cccc2Cl)no1	14%	5%	8%	2%	-4	u
O=C(N/N=C/c1ccc(N2CCCCC2)o1)c1ccccc1[N+](=O)[O-]	u	u	3%	-14%	-8	11µM*
O=C(c1ccco1)N1CCN(C(c2ccc(Cl)cc2)c2nnnn2Cc2ccccc2)CC1 (centres undefined)	-23%	-16%	9%	-4%	3	u
COc1ccc(C2N(c3ccc(Cl)cc3)N=C(C(C)=O)N(C)N2C(C)=O)cc1 (centres undefined)	-4%	u	0%	-18%	-1	28µM*
O=C(NCCCn1ccnc1)C(=O)NCC(c1cccnc1)N1CCN(c2ccc(F)cc2)CC1 (centres undefined)	-26%	4%	-10%	-10%	1	50µM*
O=S(=O)(NN1CCOCC1)c1ccc(Cl)s1	-15%	u	u	-5%	-6	1.3µM*
O=c1oc(-c2ccc([N+](=O)[O-])cc2)nc2ccc(O)cc12	-4%	13µM*	-6%	u	-2	40µM*
COc1ccccc1Nc1nc(-c2ccccc2)c(CC(=O)O)s1	x	-19%	9%	-17%	x	u
O=C(CNC(=O)c1ccc(Cl)cc1Cl)OCc1ccccc1	x	x	x	x	x	2%
CC(C)Oc1ccc(/C(O)=C2/C(=O)C(=O)N(CCN(C)C)C2c2cccs2)cc1 (centres undefined)	16%	-6%	0%	4%	-3	0%[59 µM]
O=S(=O)(NCCc1nnc2ccc(SCc3c(F)cccc3Cl)nn12)c1ccccc1	x	-12%	2%	-6%	x	-30%[59 µM]
COc1cccc(NC(=S)/C(=C(\[O-])c2ccc(OC(F)F)cc2)[n+]2ccccc2)c1	50µM*	u	-4%	-9%	-18	18µM*
COc1ccc(N2CCN(c3nc(-c4cccs4)nc4ccccc34)CC2)cc1	-16%	u	-4%	u	0	20µM*
COc1cc(/C=C2\S/C(=N/S(=O)(=O)c3ccc(C)cc3)NC2=O)c([N+](=O)[O-])cc1OC	6%	14µM*	u	u	10	u
CCOc1ccc(CCNC(=O)CS(=O)Cc2nc(-c3ccc(OC)cc3)oc2C)cc1OCC (centres undefined)	4%	x	x	x	1	50µM*
CCC(c1nnc(SCC(=O)NCCc2ccc(Cl)cc2Cl)o1)N(C)C (centres undefined)	u	0%	7%	2%	0	40µM*
CCOC(=O)C1CCN(c2nc(C)cc(C)c2C#N)CC1	8%	-10%	-1%	-7%	0	11%[12.7 µM]
Cc1cc(C)cc(-n2cc(C(=O)O)c(=O)cc2C)c1	2%	1%	3%	0%	0	28µM*
CCOc1ccc(/C(O)=C2/C(=O)C(=O)N(c3ccccn3)C2c2ccc(F)cc2)c(C)c1 (centres undefined)	-11%	x	x	x	2	28µM*
Cc1cc(F)ccc1NC(=O)CCn1nc(C)c(S(=O)(=O)N2CCCCC2)c1C	x	4%	5%	3%	x	-11%[59 µM]
Cn1nc(C(F)(F)F)c2cc(C(=O)Nc3ccc(F)cc3)sc21	-2%	-2%	-18%	-24%	-1	x
CC(=O)N1CCC2(CCN(Cc3cc(C(F)(F)F)cc(C(F)(F)F)c3)CC2)CC1	5%	x	x	x	-2	6%[12.7 µM]
CN(c1ccccc1)S(=O)(=O)c1cccc(NC(=O)CN2CCc3ccccc3C2)c1	-1%	-12%	1%	-26%	-4	-24%
CCOC(=O)c1ccc(S(=O)(=O)N2CCN(Cc3cc4c(cc3O)OCO4)CC2)cc1	x	x	x	x	x	0.4µM*
SMILES	Sfp PPTase inh	Tau ThT inhib	Tau fibril FP	Tau fluor cs	FBPA coupling cs	G9a inh
CN(C)c1ccc(CNS(=O)(=O)c2ccc(-c3cc(C(F)(F)F)on3)s2)cc1	x	-6%	7%	-13%	x	-20%[59 µM]
Cc1ccc(-c2csc(NC(=O)/C=C/c3ccco3)c2C(=O)O)cc1	28µM*	u	-7%	-10%	-29	x
C[C@H](CCC(=O)NCC(=O)O)C1CC[C@H]2C3CC[C@@H]4C[C@H](O)CC[C@]4(C)C3C[C@H](O)[C@]12C (some centres undefined)	7%	-3%	-1%	0%	x	31%[59 µM]
Cn1c(=N)n(CC(O)c2ccco2)c2ccccc21 (centres undefined)	89µM*	5%	-2%	10%	-1	2%[59 µM]
CCOc1ccc(C(=O)Nc2ccc3oc(-c4ccc5ccccc5c4)nc3c2)cc1	x	u	-8%	-10%	x	5%[59 µM]
O=C(CN1CCN(CC(=O)Nc2cccc(F)c2)CC1)Nc1ccc(-c2ccccc2)cc1	8%	x	x	x	-4	u
O=C1ON=C(c2ccccc2[N+](=O)[O-])/C1=C/c1cccc([N+](=O)[O-])c1O	x	x	x	x	x	1µM*
Cc1nc2nc(C)c(CCC(=O)NCc3ccccc3)c(C)n2n1	x	-4%	-1%	-7%	x	9%[59 µM]
COc1ccc(OC)c(NC(=O)c2cn3c4c(ccc(Cl)c4c2=O)OC(C)C3)c1 (centres undefined)	x	-2%	5%	-10%	x	-4%[59 µM]
O=C(CC1SC(N2CCOCC2)=NC1=O)Nc1ccccc1Cl (centres undefined)	x	x	x	x	x	7%[2.33 µM]
COc1cc(OC)c(OC)cc1CN1CCN(Cc2ccc(C(F)(F)F)cc2)CC1	1%	x	x	x	-6	6.3µM*
Cc1cccc(N2CCN(S(=O)(=O)c3c(C)nc4scc(C)n4c3=O)CC2)c1C	-6%	-11%	1%	-10%	0	17%
C=CCNC(=S)NC(=O)c1csc([N+](=O)[O-])c1	56µM*	u	-11%	-12%	-2	25µM*
COc1ccc2nc(C)cc(Sc3nc4ccccc4s3)c2c1	u	u	u	-28%	-11	14µM*
CCOc1ccc(NC(=O)c2oc3ccccc3c2NC(=O)c2cc3ccccc3o2)cc1	x	-3%	u	u	x	-4%[59 µM]
COC(=O)c1c(NC(=O)C2CCCO2)sc2c1CCC2 (centres undefined)	-16%	-15%	-10%	-15%	3	-10%[59 µM]
CSc1sc(-c2n[nH]c(=S)n2C)c2c1C=CCC2	50µM*	x	-13%	-28%	-34*	x
